Most compounds without a hit are left out; they make up all but 17% or so of the library.
TDP1 cell CPT: qHTS for Inhibitors of human tyrosyl-DNA phosphodiesterase 1 (TDP1): qHTS in cells in presence of CPT; chicken DT40 Tdp1-/-;hTDP1 cells + 20 nM CPT, ATP luminescence, 48 h; Potency, µM (highest dose often 46.2 µM), most hits filed as inhibitors; 420,000 compounds, 12% hits; AID 686979, 2013; note: nearly all actives have a fitted effect of over 55% in size
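Chicken DT40 Tdp1-/- cells complemented with human TDP1, 400 cells/well, exposed to compounds plus 20 nM camptothecin for at least 48 h at 37 C; viability read as ATP content by CellTiter-Glo luminescence.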
ClpP mod: qHTS Assay for Activators of ClpP; ATP-dependent Clp protease proteolytic subunit (Bacillus subtilis (strain 168)), P80244; purified B. subtilis ClpP, FRET peptide cleavage, 20 min; Potency, µM (series often up to 57.5 µM); 340,000 compounds, 1.9% hits; AID 651965, 2013; active = well fitted falling curve with a large enough effect; inconclusive = small, poorly fitted or top-dose-only effect; inactive = no such curve, though single readings can be large or run the other way; note: the source files actives as falling curves though it sought activators and does not explain the sign; nearly all actives have a fitted effect of over 65% in size
Target sequence (P80244 whole entry, looked up): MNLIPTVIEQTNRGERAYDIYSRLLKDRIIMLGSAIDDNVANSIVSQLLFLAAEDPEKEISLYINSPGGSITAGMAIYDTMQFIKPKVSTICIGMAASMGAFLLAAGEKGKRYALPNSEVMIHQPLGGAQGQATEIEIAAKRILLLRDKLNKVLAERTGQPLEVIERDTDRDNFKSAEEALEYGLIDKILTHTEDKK
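Buffer: 100 mM Tris/HCl pH8, 100 mM KCl, 0.05% low protease BSA, 2.5% glycerol, 0.01% Tween-20. ClpP 10 microg/mL final; 20 min RT; delta FRET normalized to ADEP and DMSO controls.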
TDP1 block: qHTS Assay for Inhibitors of Tyrosyl-DNA Phosphodiesterase (TDP1); Potency, µM (highest dose often 130 µM), most hits filed as inhibitors; AID 485290, 2010; Tyrosyl-DNA phosphodiesterase 1 (Homo sapiens), Q9NUW8; recombinant TDP1, AlphaScreen DNA substrate cleavage; 350,000 compounds, 0.28% hits; note: nearly all actives have a fitted effect of over 40% in size
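Recombinant human Tdp1 (E. coli-expressed, 1 nM final) preincubated with compounds 15 min at room temperature, then 5'-biotin/3'-phosphotyrosine-FITC DNA substrate (15 nM final) added for 5 min. AlphaScreen beads (10 ug/ml final) added 10 min; cleavage lowers signal.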
TDP1 cell noCPT: qHTS for Inhibitors of human tyrosyl-DNA phosphodiesterase 1 (TDP1): qHTS in cells in absence of CPT | DT40 Tdp1-/- hTDP1 cells, no CPT, ATP luminescence, 48 h | Potency, µM (top dose mostly 46.2 µM), usual class: inhibitors | 420,000 compounds, 15% hits; note: nearly all actives have a fitted effect of over 55% in size
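Luminescent ATP content (CellTiter-Glo) served as the growth readout. Knockout chicken DT40 cells expressing human TDP1 were exposed to compounds without camptothecin for a minimum 48 hr at 37 °C.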
A number is an active result; [ ] = another dose, or the depositor's remark. Unless noted, calls come from the whole dose curve; as a rule, active = well fitted curve in the direction sought with a large enough effect; inconclusive = small, poorly fitted or top-dose-only effect, or another doubt; inactive = no such curve, though single readings can be large; an effect the other way counts as inactive or inconclusive.

Results for Cc1n[nH]c(C)c1Cc1c(F)cccc1Cl ?
TDP1 cell CPT: inconclusive; ClpP mod: inactive; TDP1 block: inactive; TDP1 cell noCPT: inconclusive

How did COc1ccccc1C(=O)Nc1cccc(OCc2cc(=O)n3c(C)csc3n2)c1 do in these assays?
TDP1 cell CPT: 16µM; ClpP mod: inconclusive; TDP1 block: inactive; TDP1 cell noCPT: 23µM

How did COCc1ccc2oc(C(=O)O)cc2c1 do in these assays?
TDP1 cell CPT: 12µM; ClpP mod: inactive; TDP1 block: inactive; TDP1 cell noCPT: 23µM

How did Cc1cc(C)c(Cn2c3ccccc3c3cnn(CC(=O)NCc4ccccn4)c(=O)c32)c(C)c1 do in these assays?
TDP1 cell CPT: 21µM; ClpP mod: inactive; TDP1 block: inactive; TDP1 cell noCPT: 23µM

What do the screens show for `CCOc1ccccc1NC(=O)CN1C(=O)CC(c2ccco2)Sc2ccccc21` (stereo not given)?
ClpP mod: inactive; TDP1 block: inactive

Results for COc1cc2c(cc1OC)C(c1ccccc1)N(C(=O)c1ccco1)CC2 (stereo not given) ?
TDP1 cell CPT: 21µM; ClpP mod: inactive; TDP1 block: inactive; TDP1 cell noCPT: 21µM

How did Cc1cc(C)c(NS(=O)(=O)c2ccc3c(c2)NC(=O)CCS3)c(C)c1 do in these assays?
TDP1 cell CPT: inconclusive; ClpP mod: inactive; TDP1 block: inactive; TDP1 cell noCPT: 15µM

Results for COc1ccccc1CN(C)C(=O)c1cccc(S(=O)(=O)N2CCCc3ccccc32)c1 ?
TDP1 cell CPT: inconclusive; ClpP mod: inactive; TDP1 block: inactive; TDP1 cell noCPT: 12µM

How did Cc1ccc(/C=N/N2CCN(C3c4ccccc4-c4ccccc43)CC2)o1 do in these assays?
TDP1 cell CPT: inconclusive; ClpP mod: inactive; TDP1 cell noCPT: 18.4µM

How did OCC1(Cc2ccccc2F)CCCN(Cc2c(F)ccc(F)c2F)C1 (stereo not given) do in these assays?
TDP1 cell CPT: inactive; ClpP mod: inactive; TDP1 cell noCPT: inactive

How did CC(C)C[C@@]12C(=O)N(c3cccc(F)c3)C(=O)N1[C@H](c1ccc(F)cc1)[C@@H]1C(=O)N(C3CCCCC3)C(=O)[C@@H]12 do in these assays?
TDP1 cell CPT: inconclusive; ClpP mod: inactive; TDP1 block: inactive; TDP1 cell noCPT: inconclusive

How did COc1cccc(/C=N/NC(=O)c2cc3c(OC)c(OC)ccc3[nH]2)c1OC do in these assays?
TDP1 cell CPT: 2.3µM; ClpP mod: inactive; TDP1 block: inactive; TDP1 cell noCPT: 2.6µM

What do the screens show for `CC(=O)Oc1ccccc1C(=O)OCCN=C1NS(=O)(=O)c2ccccc21`?
TDP1 cell CPT: inactive; TDP1 cell noCPT: inconclusive

How did C/C(CCN1CCCc2nc(C)c(C)cc21)=N\O[C@@H](C)CN1CCCc2nc(C)c(C)cc21 do in these assays?
TDP1 block: inactive[21 µM]

How did CCOc1ccc(-c2nnc(-c3ccncc3)o2)cc1OCC do in these assays?
TDP1 cell CPT: inactive; TDP1 block: inactive; TDP1 cell noCPT: inconclusive

What do the screens show for `CN(C)CCn1c(=O)n(Cc2ccco2)c(=O)c2c3c(sc21)CCCCC3`?
TDP1 cell CPT: inconclusive; ClpP mod: inactive; TDP1 block: inactive; TDP1 cell noCPT: inconclusive

Results for CCCCN(CCCC)S(=O)(=O)c1ccc(OC)c2ncccc12 ?
TDP1 cell CPT: inconclusive; ClpP mod: inactive; TDP1 block: inactive; TDP1 cell noCPT: inconclusive

How did CC(C)CCNC(=O)C(CC(C)C)N(Cc1ccc2c(c1)OCO2)C(=O)c1snc(C(N)=O)c1N (stereo not given) do in these assays?
TDP1 cell CPT: inactive; TDP1 block: inactive; TDP1 cell noCPT: inconclusive

How did COc1ccccc1CCC(=O)Nc1cccc(S(=O)(=O)N2CCCC2)c1 do in these assays?
TDP1 cell CPT: inconclusive; ClpP mod: inactive; TDP1 block: inactive; TDP1 cell noCPT: inconclusive

What do the screens show for `Cc1cc(C)cc(Oc2coc3c(CN(C)C)c(O)ccc3c2=O)c1`?
TDP1 cell CPT: inactive; ClpP mod: inactive; TDP1 cell noCPT: inactive

Results for COc1cc(NC(=O)CCN2CCN(c3ccccc3)CC2)cc(OC)c1 ?
TDP1 block: inactive[12.3 µM]

What do the screens show for `Cc1ccccc1Nc1c(-c2cccnc2)nc2ccccn12`?
TDP1 cell CPT: 21µM; ClpP mod: inactive; TDP1 block: inactive; TDP1 cell noCPT: inconclusive
